Test results: PubChem BioAssay AID488922 (Johns Hopkins Ion Channel Center, 2010)
The campaign covered roughly 310,000 compounds. About 3,800 (1.2%) were called active.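 How the source made its calls: active means ratio B-score over 3 SD below the library mean, with starting fluorescence within 5 SD of its mean; inactive means the rest, inconclusive results apart.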 The list comes from a sample in which actives are over-represented; it also holds similar structures and randomly drawn compounds.

What follows are molecules tested against Potassium channel subfamily K member 9 (Homo sapiens) (UniProt Q9NPC2) (assay: blockers of human TASK-3 (KCNK9) channel – HEK293 cells, thallium flux, primary screen (AID 488922;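 on B-score: negative B-score means less thallium flux so channel inhibition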)). Conditions: HEK293 KCNK9, FluxOR thallium flux fluorescence, at 10 µM; active compounds read low.
Chain of Potassium channel subfamily K member 9 (Homo sapiens) (Q9NPC2 whole entry, looked up): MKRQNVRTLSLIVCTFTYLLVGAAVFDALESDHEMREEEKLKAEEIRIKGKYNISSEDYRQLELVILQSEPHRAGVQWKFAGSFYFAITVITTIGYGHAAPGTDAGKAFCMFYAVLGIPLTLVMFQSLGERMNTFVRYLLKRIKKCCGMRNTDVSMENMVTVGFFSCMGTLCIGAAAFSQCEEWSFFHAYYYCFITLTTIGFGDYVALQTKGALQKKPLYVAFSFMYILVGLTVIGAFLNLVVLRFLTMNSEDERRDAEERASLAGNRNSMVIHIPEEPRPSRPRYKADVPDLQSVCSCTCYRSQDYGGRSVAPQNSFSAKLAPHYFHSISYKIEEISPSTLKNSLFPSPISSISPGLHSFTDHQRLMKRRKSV
For `O=C(Cc1cccs1)N(CC1CCCO1)C1(C(=O)NC2CCCCC2)CCCCC1` (stereo unspecified), the B-score was “inactive”. For `CCNC(=S)N(CCc1c(C)[nH]c2ccc(C)cc12)Cc1ccco1`, the B-score was “inactive”. With `CCc1nnc(NC(=O)CSc2nc(SC)ns2)s1` the B-score was “inactive”. For `O=C(O)CSc1c2c(nc3cc(C(=O)Nc4cccc(C(F)(F)F)c4)ccc13)CCCC2`, the B-score was “inactive”. `CCOC(=O)[C@H]1[C@H]2COc3cc(OC)ccc3[C@@H]2N2C(=O)N(c3ccc(Br)cc3)C(=O)[C@@]12C` was tested, and the B-score was “inactive”. With `CCN(CC)CCn1cnc2c1c(=O)n(CCOC(=O)c1cc(OC)c(OC)c(OC)c1)c(=O)n2C` the B-score was “inactive”. With `Cc1cc(C)cc(OCC(=O)O/N=C(\N)Cc2ccc([N+](=O)[O-])cc2)c1` the B-score was “inactive”. For `CS(=O)(=O)n1nc(-c2ccccc2)nc1NCc1ccco1`, the B-score was “inactive”. With `O=C(COC(=O)c1cc2c(s1)CCCC2)NCc1ccccc1Cl` the B-score was “inactive”. `Oc1ccc(/C=N/Nc2nc(-c3ccccc3F)nc3ccccc23)c(O)c1` was tested, and the B-score was -10.4 (active). For `Cc1ccccc1C(=O)Nc1ccccc1NC(=O)c1ccccc1C`, the B-score was “inactive”. With `CC(C)c1nnc(NC(=O)C2CC(=O)N(CCc3ccc(F)cc3)C2)s1` (stereo unspecified) the B-score was “inactive”. `CC(C)CCNC(=O)CN(C(=O)Cn1nnc(-c2ccc(F)cc2)n1)C1CCCC1` was tested, and the B-score was “inactive”. `CCC/C=C(\CCC)C(NC(=O)Cc1ccccc1)c1ccc(C(=O)OC)cc1` (stereo unspecified) was tested, and the B-score was -13.9 (active). `Cc1ccc(C)c(NC(=O)CSc2nnc(Cc3cccn3C)n2-c2ccc(F)cc2)c1` was tested, and the B-score was “inactive”. `O=C(Nc1cccnc1)c1cc([N+](=O)[O-])ccc1Cl` was tested, and the B-score was “inactive”. With `Cc1cc(C)nc(-n2nc(C)cc2NC(=O)c2ccc(F)cc2F)n1` the B-score was “inactive”. With `O=C(CSc1ncn[nH]1)Nc1nc(-c2cccc([N+](=O)[O-])c2)cs1` the B-score was “inactive”. For `Cc1noc(C)c1/C=N/Nc1ccc2ccccc2n1`, the B-score was “inactive”. For `Cc1ccc2nc(C)c3c(c2c1)N(c1ccccc1)CC3`, the B-score was “inactive”. `Cc1nc(-c2ccc(F)cc2)c(CC(=O)Nc2cc(S(=O)(=O)N3CCCCC3)ccc2C)s1` was tested, and the B-score was “inactive”. In the case of `C=C(C)CSc1nc(N)c2c3c(sc2n1)CCC3`, the B-score is reported as “inactive”. In the case of `O=C(CCC1CCCC1)N=C1SC2CS(=O)(=O)CC2N1Cc1ccccc1` (stereo unspecified), the B-score is reported as “inactive”. `COc1cccc(NC(=O)CN2CCN(c3nc(-c4cccc(OC)c4)cs3)CC2)c1` was tested, and the B-score was “inactive”. For `Cc1ccc(CCN2CC(C(=O)NCCc3ccccc3)CC2=O)cc1` (stereo unspecified), the B-score was “inactive”. In the case of `COc1ccc(-c2nc3n(c(=O)c2C#N)CCS3)c(OC)c1`, the B-score is reported as “inactive”. For `Cc1onc(-c2ccc(Cl)cc2)c1-c1ccnn1S(=O)(=O)c1ccc(Cl)cc1`, the B-score was -12.4 (active). With `COc1ccccc1C(=O)OCC(=O)NCCNC(=O)COC(=O)c1ccccc1OC` the B-score was “inactive”. In the case of `CN1CC(=O)N=C1N`, the B-score is reported as “inactive”. `O=C(Nc1ccc(Br)c2cccnc12)c1ccc(Cn2cc([N+](=O)[O-])cn2)o1` was tested, and the B-score was -12.7 (active). For `COc1cc2c(C(=O)N(C)c3cc(Cl)ccc3OC)cn(C)c(=O)c2cc1OC`, the B-score was “inactive”. In the case of `CCOc1ncccc1C(=O)NCCc1ccc(OC)cc1`, the B-score is reported as “inactive”. With `Cc1ccc(NC(=O)CN2CCCCC2)c2c1CC(C)(C)O2` the B-score was “inactive”. For `CCCCNS(=O)(=O)c1ccc2nc(SCC(=O)Nc3cc(C)cc(C)c3)[nH]c2c1`, the B-score was “inactive”. `O=C(O)c1ccccc1C(=O)Nc1ccccc1[N+](=O)[O-]` was tested, and the B-score was “inactive”. For `CN(C)c1ccc(/C=N/N(Cc2ccccc2)c2ccccc2)cc1`, the B-score was “inactive”. For `CCCNC(=O)CSc1nc(Cc2ccccc2)nc2ccccc12`, the B-score was -7.59 (active). For `Cc1[nH]nc(SCC(=O)NCC(C)C)c1[N+](=O)[O-]`, the B-score was “inactive”. In the case of `CC1=NN(C(=O)Cc2ccc(C)cc2)C(O)(c2cccnc2)C1` (stereo unspecified), the B-score is reported as “inactive”. `COc1ccccc1-c1n[nH]c2c1[C@H](C)CC[C@H]2C(C)C` was tested, and the B-score was -6.66 (active). `N/C(=N\OC(=O)COc1ccc([N+](=O)[O-])cc1)c1ccc(Br)cc1` was tested, and the B-score was “inactive”. With `CN(c1ccc(OCC(=O)O)cc1)S(=O)(=O)c1ccc2ccccc2c1` the B-score was “inactive”. In the case of `O=C(NC(=S)Nc1ccc2oc(=O)ccc2c1)c1ccc(-c2cccc(Cl)c2Cl)o1`, the B-score is reported as “inactive”. In the case of `COc1cnn(-c2ccc([N+](=O)[O-])cc2)c(=O)c1Cl`, the B-score is reported as “inactive”. With `Cc1cccc(C)c1NC(=O)c1ccc(CN2CCc3ccccc3C2)cc1` the B-score was “inactive”. `CCCCC(C(=O)NC(C)(C)C)N(Cc1ccccc1)C(=O)c1snc(C(N)=O)c1N` (stereo unspecified) was tested, and the B-score was “inactive”. In the case of `Cc1csc(=Nc2ccccc2)n1CCO`, the B-score is reported as “inactive”. In the case of `COc1cccc(NC(=S)N(CCc2c(C)[nH]c3ccccc23)Cc2ccco2)c1`, the B-score is reported as -9.04 (active). In the case of `COc1ccc(NC(=O)C(CC(C)C)NS(=O)(=O)c2ccc3c(c2)CCN3C(C)=O)cc1OC` (stereo unspecified), the B-score is reported as “inactive”. For `C=CCn1c(SCC(=O)NC)nnc1C12CC3CC(CC(C3)C1)C2`, the B-score was “inactive”. With `COc1cccc(-c2nn(C)c3sc(C(=O)N4CCN(c5ccccc5)CC4)cc23)c1` the B-score was -9.93 (active). With `O=C(COc1ccc(F)cc1)N(CC1=CCS(=O)(=O)C1)c1ccccc1` the B-score was “inactive”. With `O=C1c2ccccc2S(=O)(=O)N1Cc1c(F)cccc1Cl` the B-score was “inactive”. `COc1ccc(C(=O)Nc2ccccc2C(=O)NCc2ccco2)cc1` was tested, and the B-score was “inactive”. In the case of `CC(C)N(C(=O)CSc1nc(COc2ccccc2)nc2ccccc12)C(C)C`, the B-score is reported as -17.1 (active). `CCOC(=O)C(NS(=O)(=O)c1ccc(C)cc1)(C(F)(F)F)P(=O)(OCC(C)C)OCC(C)C` (stereo unspecified) was tested, and the B-score was “inactive”. For `CCC1(C)Cc2c(sc3nc(SC)nc(N)c23)CO1` (stereo unspecified), the B-score was “inactive”. With `CCC1C(=O)NCCN1C(=O)c1ccc2nc(Cc3ccc(OC)cc3)oc2c1` (stereo unspecified) the B-score was “inactive”. In the case of `O=C(N/N=C/c1cccnc1)c1cc2ccccc2cc1O`, the B-score is reported as “inactive”. With `COc1cccc(NC(=O)N2CCCC2C(=O)NC2CCCCC2)c1` (stereo unspecified) the B-score was “inactive”. For `CCSC1=NCCN1C(=O)c1ccc(S(=O)(=O)N(CC)CC)cc1`, the B-score was “inactive”. With `CS(=O)(=O)N(CC(=O)Nc1ccc(F)cc1)C1CCCCC1` the B-score was “inactive”. For `O=C(Nc1cccc(CCc2ccccn2)c1)c1ccc(Cl)cc1`, the B-score was “inactive”. With `COc1ccc(C)cc1NC(=O)NCCCCc1ccccc1` the B-score was “inactive”. For `CCOc1ccc(-n2c(SCC(=O)NC3CCS(=O)(=O)C3)nnc2-c2cccnc2)cc1` (stereo unspecified), the B-score was “inactive”. With `O=C(/C=C/c1ccc(N2CCOCC2)cc1)c1ccccc1` the B-score was “inactive”. With `Cc1cc(C)c2[nH]c(=O)c(C(c3nnnn3Cc3ccc4c(c3)OCO4)N3CCCC3)cc2c1` (stereo unspecified) the B-score was “inactive”. `CCCn1c(=N)n(CC(=O)c2ccc(Cl)c(Cl)c2)c2ccccc21` was tested, and the B-score was -7.8 (active). In the case of `CCc1ccccc1NC(=O)/C(=C/c1ccccc1)c1ccccc1`, the B-score is reported as -8.86 (active). In the case of `Cc1c(C(C)(C)O)[nH]c2ccc(C#N)cc12`, the B-score is reported as “inactive”. `CCCCCCCCCCOC(=O)Cn1c(COc2ccc(C)cc2)[n+](C)c2ccccc21` was tested, and the B-score was -11.4 (active). In the case of `Cc1cc(=O)[nH]c(N/N=C/c2ccc3c(c2)OCCO3)n1`, the B-score is reported as “inactive”. `CC(c1ccccc1)n1c(NCCCn2ccnc2)nc2c1c(=O)[nH]c(=O)n2C` (stereo unspecified) was tested, and the B-score was “inactive”. With `CCC(C)NC(=O)CN(C1CCCCC1)S(C)(=O)=O` (stereo unspecified) the B-score was “inactive”. `COC(=O)c1cc(NC2c3ccccc3C(=O)N2c2ccc(Cl)cn2)cc(C(=O)OC)c1` (stereo unspecified) was tested, and the B-score was -8.59 (active). `Cc1noc(C)c1C(=O)OCC(=O)N1CCN(S(=O)(=O)c2ccc3ccccc3c2)CC1` was tested, and the B-score was “inactive”. With `O=C(/C=C/c1cccc([N+](=O)[O-])c1)N1CCN(Cc2ccccc2)CC1` the B-score was “inactive”. For `CCOC(=O)N1CCC(N(CCOC)C(=O)Nc2ccc(C)c(C)c2)CC1`, the B-score was “inactive”. In the case of `CCOc1ccccc1NC(=S)N1CCN(c2cccc(C)c2C)CC1`, the B-score is reported as -6.79 (active). In the case of `Cc1ccc(CSCC(=O)N(C)CC(=O)Nc2ccc(C)cc2)cc1`, the B-score is reported as “inactive”. For `O=C(CN1C(=O)c2ccccc2C1=O)NCc1ccc(C(=O)O)cc1`, the B-score was “inactive”. With `CC1CCCN(C(C(=O)Nc2ccc(C(C)C)cc2)c2ccc3c(c2)OCO3)C1` (stereo unspecified) the B-score was -7.66 (active). For `CC(=O)N[C@@H](C)C(=O)N1CCC(n2nccc2NC(=O)CCCc2ccccc2)CC1`, the B-score was “inactive”. In the case of `CC1(c2cccc([N+](=O)[O-])c2)CC(C)(C)N(C(=O)c2ccccc2)c2ccccc21` (stereo unspecified), the B-score is reported as -7.5 (active). With `COc1ccc(N2C(=O)c3ccccc3NC2c2ccc(OC)c(CN3CCOCC3)c2)cc1` (stereo unspecified) the B-score was “inactive”. With `CCN(C(=O)COc1ccc(C(=O)c2ccccc2)cc1)c1ccccc1` the B-score was -8.43 (active). For `CC1(c2ccccc2)CC(C)(C)N(C(=O)c2cc([N+](=O)[O-])cc([N+](=O)[O-])c2)c2ccccc21` (stereo unspecified), the B-score was “inactive”. `CC1CCN(S(=O)(=O)c2nnc(NC(=O)COc3ccccc3F)s2)CC1` was tested, and the B-score was “inactive”. With `COCCNC(=S)N(Cc1cccnc1)Cc1ccc(OC)c(OC)c1` the B-score was “inactive”. In the case of `COc1ccc(OC)c(C(O)c2nc3ccccc3n2C)c1` (stereo unspecified), the B-score is reported as -7.74 (active). For `CCCc1nc(SCC(=O)Nc2ccc(S(=O)(=O)N(C)C)cc2)c2ccccc2n1`, the B-score was “inactive”. In the case of `Cc1cccc(C(=O)NCc2nnc(SC(C)C(=O)Nc3nnc(C)s3)n2C)c1` (stereo unspecified), the B-score is reported as “inactive”. For `Cc1cs/c(=N\N=C\c2ccc(O)cc2)n1Cc1ccco1`, the B-score was -6.66 (active). With `CN(CC(=O)Nc1ccc(S(=O)(=O)N2CCCC2)cc1)Cc1ccc(Cl)c(Cl)c1` the B-score was “inactive”. `O=C(Nn1cnnc1)c1cc(Cl)ccc1Cl` was tested, and the B-score was “inactive”. With `CCCCN(C(=O)COc1ccc(NC(C)=O)cc1)C1CCS(=O)(=O)C1` (stereo unspecified) the B-score was “inactive”. For `Cc1nn(C)c(C)c1C(C)NC(=O)c1ccc(OC2CCN(Cc3ccccn3)CC2)cc1` (stereo unspecified), the B-score was “inactive”. With `COc1cc(OC)cc(-c2cc3nc(C4CCN(C(=O)OC(C)(C)C)CC4)cc(=O)n3[nH]2)c1` the B-score was “inactive”. For `Cc1c(C(=O)Nc2ccccn2)oc2ccc(Br)cc12`, the B-score was -9.33 (active). `COc1cccc(N2CC(NC(=O)c3ccc4ccccc4c3)CC2=O)c1` (stereo unspecified) was tested, and the B-score was “inactive”. For `Cc1cccc2[nH]c(CN(C)C(=O)C3CCC(=O)N(CCc4ccccc4)C3)nc12` (stereo unspecified), the B-score was “inactive”. `COc1ccc2occ(C(=O)c3ccc(N=C(C)N(C)C)cc3)c2c1` was tested, and the B-score was “inactive”. In the case of `COc1ccc(CNc2ncnc3ccccc23)cc1`, the B-score is reported as “inactive”. `Cn1nc(C(F)(F)F)c2cc(C(=O)N3CCOCC3)sc21` was tested, and the B-score was “inactive”. In the case of `Brc1ccc(C2CC(c3ccccc3)=Nc3ccccc3N2)cc1` (stereo unspecified), the B-score is reported as -9.6 (active). In the case of `O=C(Nc1ccccc1-c1ccccc1)c1ccccc1[N+](=O)[O-]`, the B-score is reported as “inactive”.
